Laboratory results as given in PubChem BioAssay AID540256 (National Center for Advancing Translational Sciences (NCATS), 2011).
Where “and” joins values, the source holds several entries; their conditions need not be identical. Equal values may be shown once. Hit rate of the full screen: of about 300,000 compounds, about 3,700 (1.2%) were called active. Entries that show only a call come without a potency. Not shown: some 20% with an inconclusive outcome. The call rests on the fitted dose curve; tested in HEK293 cells. This excerpt belongs to a sample that is enriched for actives.

test: qHTS for Inhibitors of binding or entry into cells for Lassa Virus; conditions: Lassa virus pseudotype entry inhibition, cell reporter; series mostly up to 37.9 µM; further: nearly all actives have a fitted effect of over 50% in size
Potency means the concentration at half of the fitted maximal effect.

Row | Structure (SMILES) | Potency
1 | CC(C)(C)CC(C)(C)NCC(O)COCCOc1ccc(Br)cc1 (centres undefined) | 13 µM (active)
2 | CCc1ccc(C(=O)C(C)OC(=O)CN2C(=O)NC3(CCCC3)C2=O)cc1 (centres undefined) | inactive
3 | CCCC1CCC(=NNC(=S)NCCc2ccccc2)CC1 (centres undefined) | 10 µM (active)
4 | COc1cccc2c1C(=O)c1c(O)c3c(c(O)c1C2=O)CC(O)(C(C)=NNC(=O)c1ccc(Cl)c(Cl)c1)CC3OC1CC(N)C(O)C(C)O1 (centres undefined) | 0.398 µM (active)
5 | C/C(=N\NC(=O)COc1ccc(C)cc1[N+](=O)[O-])c1ccc2c(c1)OCCO2 | inactive
6 | CCOC(=O)CCC(NC(=O)c1ccc(CNc2nc3cc(C(F)(F)F)ccc3nc2C(=O)OCC)cc1)C(=O)OCC (centres undefined) | inactive
7 | CCOc1ccc(C(=O)CCC(=O)Nc2ccncc2)cc1 | inactive
8 | Cc1cc(C)nc(Nc2cc([N+](=O)[O-])ccc2C)n1 | inactive
9 | O=C(Nc1ccccc1)Oc1cccc2cccnc12 | inactive
10 | Cn1nnc2cc(C(=O)NCCC3=CCCCC3)ccc21 | 8.91 µM (active)
11 | CCOC(=O)N1CCN(C(=O)COc2ccc3oc4c(c3c2)CCCC4)CC1 | 10 µM (active)
12 | CCOc1ccc(NC(=O)c2cn(C3CCCCC3)c(=O)c3c2c2ccccc2n3C)cc1 | inactive
13 | Cc1nc(N2CCOCC2)c2c(C)c(C(=O)Nc3ccc(C(F)(F)F)cc3)sc2n1 | 2.24 µM (active)
14 | Cc1ccccc1-c1nc2scc(CCNC(=O)C(=O)Nc3ccc(F)cc3F)n2n1 | inactive
15 | c1c2c(cc3sc(N4CCCCC4)nc13)OCCO2 | 1.58 µM (active)
16 | CCOc1ccc(N(Cc2ccccc2)C(=O)c2nc(SCC)ncc2Cl)cc1 | inactive
17 | Cc1cc2occ(CC(=O)NNC(=O)c3ccccc3F)c2cc1C | inactive
18 | CN(c1ccccc1)S(=O)(=O)c1cccc(NC(=O)Cc2ccc(Cl)cc2)c1 | 8.91 µM (active)
19 | Cc1cccc(NC(=O)c2cccc(S(=O)(=O)N3CCCC3)c2)n1 | inactive
20 | O=c1c(-c2cccc(Cl)c2)c[nH]n1-c1ccccc1 | inactive
21 | COc1ccc(C(=O)C(C)OC(=O)c2cccc(S(=O)(=O)Nc3c(C)n(C)n(-c4ccccc4)c3=O)c2)cc1 (centres undefined) | inactive
22 | O=C(CSc1nnnn1C1CCCC1)N1CCCCC1 | inactive
23 | COc1ccc(/C=C2\CCCC3C2=NN(C(=O)c2scnc2C)C3c2ccc(OC)cc2)cc1 (centres undefined) | 1.03 µM (active)
24 | COc1ccc(C(=O)COC(=O)c2c(C)noc2C)cc1Cl | inactive
25 | CC1CN/C(=C\C(=O)c2ccc(Br)cc2)C(=O)N1 (centres undefined) | 8.2 µM (active)
26 | COc1cc2c(cc1OC)C(Cc1cc(OC)c(OC)cc1[N+](=O)[O-])=NCC2 | inactive

Row | Structure (SMILES) | Potency
27 | COC(=O)c1sccc1NC(=O)CC1C(=O)NCCN1C(=O)Nc1ccc(F)cc1F (centres undefined) | inactive
28 | NC(N)=N/N=C/c1ccc(Cl)c([N+](=O)[O-])c1 | inactive
29 | CCOc1ccc(NC(=O)CN(C)C(=O)Cc2sc(C)nc2-c2ccc(F)cc2)cc1OCC | inactive
30 | O=C(NNC(=O)c1ccc(-c2ccccc2)cc1)Nc1ccccc1 | inactive
31 | CCOc1ccc(/C=C(/C#N)c2nnc(N3CCOCC3)n2-c2ccccc2)cc1OC | inactive
32 | COc1ccc(-c2cc(-c3ccccc3)nc3c2COc2ccc(Cl)cc2-3)cc1 | inactive
33 | COc1cccc(-c2n[nH]c3c2C(c2cccc(O)c2)N(C)C3=O)c1 (centres undefined) | inactive
34 | CCOc1ccc(NC(=O)CN(Cc2ccccc2)S(=O)(=O)c2ccc(Cl)cc2)cc1 | inactive
35 | O=C(CSc1ncnc2sccc12)N1CCN(C(=O)c2cccs2)CC1 | inactive
36 | CCN(c1ccccc1)S(=O)(=O)c1ccc(C(=O)Nc2nccs2)cc1 | inactive
37 | Cc1cc(C)c(-c2n[nH]c3c2C(c2ccccc2F)N(CCO)C3=O)c(O)c1 (centres undefined) | inactive
38 | COc1ccc2nc(Nc3nc(-c4ccncc4)cs3)sc2c1 | inactive
39 | C(=N\Nc1ccc2ccccc2n1)/c1ccc2c(c1)OCO2 | 2.24 µM (active)
40 | COc1ccc(NC(=O)Nc2ccc3nsnc3c2)cc1 | inactive
41 | O=S(=O)(Nc1ccc2ccccc2c1)N1CCCCC1 | inactive
42 | O=C(c1ccccc1)N1CCN(C(=O)c2cc3nc(-c4ccccc4)cc(C(F)(F)F)n3n2)CC1 | 11.2 µM (active)
43 | CCN(CC)S(=O)(=O)c1ccc(N(C)Cc2ccc(C(F)(F)F)cc2)nc1 | 4.47 µM (active)
44 | COc1cccc(-c2nc(S(=O)(=O)c3ccc(C)cc3)c(NCc3ccccc3)o2)c1 | 10 µM (active)
45 | C/C(=N\NC(=O)Cc1ccc(Br)cc1)c1cccnc1 | inactive
46 | C/C(=N\NC(=S)NCc1ccccc1)c1ccc(Cl)cc1 | 5.8 µM (active)
47 | CC(=O)c1cccc(OCC(=O)OCC(=O)Nc2cc(S(=O)(=O)N3CCCCC3)ccc2C)c1 | inactive
48 | Cc1ccccc1-n1c(SCC(=O)NCc2cccs2)nnc1-c1ccncc1 | inactive
49 | CCCCOc1ccc(C(=O)NCc2ccncc2)cc1 | inactive
50 | Cc1ccc(CSCC(=O)N(C)CC(=O)Nc2ccc(C)cc2)cc1 | inactive
51 | N/C(=N\OC(=O)Nc1ccc(Cl)c(Cl)c1)c1ncc(C(F)(F)F)cc1Cl | inactive
52 | Cc1cc(C2=NNC(=Nc3ccc(S(=O)(=O)N4CCOCC4)cc3)SC2)c(C)n1CC1CCCO1 (centres undefined) | inactive

Row | Structure (SMILES) | Potency
53 | CCOC(=O)C1CCN(C(=O)CN2C(=O)NC(C)(c3ccc4cc(OC)ccc4c3)C2=O)CC1 (centres undefined) | inactive
54 | O=C(CSC(=S)N1CCOCC1)c1ccccc1 | 14.6 µM (active)
55 | O=C(Nc1ncccc1O)c1ccc(C(=O)c2ccccc2)cc1 | inactive
56 | CCN(CC)S(=O)(=O)c1ccc(N(C)Cc2cccc(OC)c2OC)nc1 | inactive
57 | COc1ccc(CCN(C)CCN2C(=O)c3ccccc3C2=O)cc1OC | inactive
58 | CN(CCc1ccccn1)C1CCCN(S(=O)(=O)c2ccccc2Cl)C1 (centres undefined) | inactive
59 | COc1ccc(NC(=O)c2ccc3nc(C(C)C)oc3c2)cc1OC | inactive
60 | Cc1ccc(Nc2nnc(SCc3ccccc3)s2)cc1 | inactive
61 | OC(CN=c1sc2ccccc2n1CC(O)COc1ccccc1)COc1ccccc1 (centres undefined) | 20.6 µM (active)
62 | Cc1ccc(-c2cc(C(=O)NC3CCN(Cc4ccccc4)CC3)c3ccccc3n2)cc1 | inactive
63 | O=C(NCc1ccc(Cl)cc1)C(=O)NCC1CCCN1S(=O)(=O)c1cccs1 (centres undefined) | inactive
64 | Cc1c(C)c(C)c(S(=O)(=O)N2CCC3(CC2)OCCO3)c(C)c1C | inactive
65 | NS(=O)(=O)c1ccc(Nc2nc(-c3ccccc3)cs2)cc1 | inactive
66 | COc1ccccc1N(C)S(=O)(=O)c1ccc(Cl)c(C(=O)Nc2ccncc2)c1 | inactive
67 | Cc1cccc(NS(=O)(=O)c2ccc(C(=O)NCC(C)(C)N3CCOCC3)cc2)c1C | inactive
68 | C=CCN(CC=C)S(=O)(=O)c1ccc(C(=O)Nc2nc3c(s2)CCc2ccccc2-3)cc1 | 3.16 µM (active)
69 | CCC(=O)OCCNc1nc(-c2ccccc2)nc2ccccc12 | inactive
70 | CC1Cc2ccccc2N1S(=O)(=O)c1cccc(C(=O)OCC(=O)N2CCOCC2)c1 (centres undefined) | inactive
71 | C=CCNC(=O)C1CC2c3ccccc3C1c1ccccc12 (centres undefined) | inactive
72 | COc1ccc(C2=NOC3(CC(=O)N(c4ccc(C)cc4)C3=O)C2)cc1 (centres undefined) | inactive
73 | Cc1cc(C)cc(NC(=O)COc2coc(CN3CCN(c4ccccc4)CC3)cc2=O)c1 | inactive
74 | O=C(COc1ccc(S(=O)(=O)N2CCOCC2)cc1Cl)N1CCOCC1 | inactive
75 | Cc1c(C)c2c(OCC(=O)NCCCO)cc3c(c2oc1=O)CCC(C)(C)O3 | inactive
76 | CSc1ccccc1N1CCN(CCCCCC(=O)NC2CCCc3ccccc32)CC1 (centres undefined) | 11.6 µM (active)
77 | O=C(Nc1cccc(C(=O)NC2CC2)c1)c1ccc(F)c(S(=O)(=O)N2CCOCC2)c1 | inactive
78 | COc1ccc(CNC(=O)/C(C#N)=C/c2cccc(OC)c2OC)cc1 | 3.55 µM (active)

Row | Structure (SMILES) | Potency
79 | Oc1cccc(CCc2ccccn2)c1 | inactive
80 | CCCCn1c(N)c(N(CCOC)C(=O)c2cccc(OCc3ccccc3)c2)c(=O)[nH]c1=O | inactive
81 | COc1ccc(Cl)cc1NC(=O)NCC1CCN(Cc2ccccc2F)CC1 | inactive
82 | O=C(O)C1C2C=CC(O2)C1C(=O)Nc1ccccn1 (centres undefined) | inactive
83 | O=C(CN1C(=O)NC2(CCCCC2)C1=O)NCCc1c[nH]c2ccccc12 | inactive
84 | CC(Nc1nc(C(F)(F)F)nc2ccccc12)c1cccs1 (centres undefined) | inactive
85 | O=C(COc1ccccc1F)Nc1nc(-c2ccccn2)cs1 | inactive
86 | N=C1c2ccccc2-c2ccccc21 | inactive
87 | CCOc1ccc(C(=O)Nc2ccc3nc4c(c(Nc5ccccc5OC)c3c2)CCCC4)cc1 | 11.2 µM (active)
88 | CCOc1ccc(Br)cc1S(=O)(=O)Nc1ccc(S(=O)(=O)Nc2cc(C)on2)cc1 | inactive
89 | Cc1nn(-c2ccc(N3CCCCC3)nn2)c(C)c1CCC(=O)NCc1ccc(F)cc1 | inactive
90 | COc1ccc(-c2csc(NC(=O)CCCc3cccs3)n2)cc1 | inactive
91 | CC(=O)Nc1ccc(NC(=O)COC(=O)C2CCC(C(C)(C)C)CC2)cc1 (centres undefined) | inactive
92 | CCOc1ccc2[nH]c(=O)c(CN(CCCO)S(=O)(=O)c3ccc(F)cc3)cc2c1 | inactive
93 | O=C(COc1cccnc1[N+](=O)[O-])Nc1ccc(Cl)cc1F | inactive
94 | C=CCn1c(=N)n(CC(O)COc2ccc(OC)cc2)c2ccccc21 (centres undefined) | inactive
95 | Cc1cc(Br)ccc1NC(=S)NC1CCCC1 | inactive
96 | COC(=O)c1ccccc1NC(=O)c1ccc(COc2ccccc2Cl)o1 | inactive
97 | Cc1ccccc1NC(=O)NNC(=O)OC(C)(C)C | inactive
98 | CC[C@H]1CN2CCc3cc(OC)c(OC)cc3[C@@H]2C[C@@H]1C[C@H]1NCCc2cc(OC)c(OC)cc21 | 580 nM (active) and 184 nM (active)
99 | CCN(c1ccccc1)S(=O)(=O)c1cccc(C(=O)O)c1 | inactive
100 | Cc1cccc(C=CC(=O)c2ccc(Cl)cc2)c1 | inactive
101 | CCOc1ccc(C(=O)Nc2cc(OC)ccc2OC)cc1 | inactive
102 | O=C(CSc1nc2ccccc2c(=O)n1CCCO)N1CCc2ccccc21 | inactive
103 | COC(=O)Cc1c(-c2[nH]c3ccccc3c2CC(=O)OC)[nH]c2ccccc12 | inactive
104 | COc1cccc(-c2cc(C(=O)N/N=C/c3ccc(OC)c(COC(C)=O)c3)c3ccccc3n2)c1 | inactive
